Screening data deposited in PubChem by National Center for Advancing Translational Sciences (NCATS).
LDHA block: qHTS assay for inhibitors of human lactate dehydrogenase | purified LDHA, NADH/diaphorase-resazurin fluorescence; hits give low values | activity change, % (values are at about 110 or 230 µM) | 480,000 compounds, 0.15% hits | AID 1347041, 2019; in the data active means activity change below about -30%; inconclusive means mostly about -25% to -30%;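 further: plate controls were DMSO wells for no effect and wells without enzyme for full effect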
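Human LDH5 (2 nM) was incubated with 0.06 mM NADH and 0.2 mM pyruvate for 5 min at room temperature in Tris pH 7.4. Remaining NADH was coupled through diaphorase/resazurin, and resorufin fluorescence was read at 0 and 20 min.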
Nrf2 inh: Nrf2 qHTS screen for inhibitors | A549 ARE-Fluc reporter, luciferase luminescence, 18-24 h | Potency, µM (titrated, usually from 46 µM), inactives show top-dose activity change, negative = inhibition, usual class: inhibitors | 360,000 compounds, 2.1% hits | AID 504444, 2011; further: potency means the concentration at half of the fitted maximal effect; on the % scale 0 is the no-effect control and ±100 the full control effect; nearly all actives have a fitted effect of over 60% in size
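Nrf2 activity is the BugLite luminescence, read 15 min after reagent at room temperature, following CellTiter-Fluor cytotoxicity readout (30 min, 37C). Compound titrations were applied for 18-24 h to 5000 A549 ARE_Fluc cells/well in 5% FBS OPTI-MEM.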
ALOX12 inh: Primary qHTS assay for inhibitors of human arachidonate 12S-lipoxygenase (ALOX12): Round 2; AID 1671190, 2021; Potency, µM (titrated, usually from 108 µM), for inactives: top-dose activity change, negative = inhibition, hits mostly inhibitors; Polyunsaturated fatty acid lipoxygenase ALOX12 (Homo sapiens), P18054; purified 12hLO, xylenol orange hydroperoxide absorbance; 580,000 compounds, 1.1% hits; further: potency means the concentration at half of the fitted maximal effect; on the % scale 0 is the no-effect control and ±100 the full control effect
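Hydroperoxide product was detected by ferrous iron/xylenol orange as the 573 to 405 nm absorbance ratio. Arachidonic acid at 40 uM (final) was turned over for 30 min at room temperature by 150 nM human 12hLO, pH 7.0 Hepes buffer, after 15 min compound preincubation.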
Nrf2 activator: qHTS of Nrf2 Activators | AID 624171, 2012 | 410,000 compounds, 0.31% hits | AREc32 ARE-luciferase reporter (MCF7-derived line), luminescence, 24 h | Potency, µM (titrated, usually from 46.1 µM), for the others: top-dose activation, usual class: activators; further: potency means the concentration at half of the fitted maximal effect; % of control where 0% means no effect; nearly all actives have a fitted effect of over 65% in size
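For detection, Steady-Glo was added and plates sat 30 min at RT; before that, AREc32_Fluc cells grown overnight in OPTI-MEM/5% FBS had been treated with 23 nL compound for 24 hr at 37 deg C.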
A549 tox: Nrf2 qHTS screen for inhibitors: counterscreen for cytotoxicity; Potency, µM (series often up to 46 µM), for inactives: top-dose activity change, negative = cytotoxicity, usual class: inhibitors; AID 504648, 2011; 390,000 compounds, 0.16% hits; A549 ARE-Fluc cells, CellTiter-Fluor viability, 18-24 h; further: potency means the concentration at half of the fitted maximal effect; on the % scale 0 is the no-effect control and ±100 the full control effect
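A549 ARE-Fluc cells in 5% FBS OPTI-MEM, 5000 cells/well, rested 2 h then exposed to compounds in concentration-response for 18-24 h at 37 °C. Viability by CellTiter-Fluor fluorescence (Ex 405/Em 525) after 30 min; luciferase luminescence (BugLite, 15 min, RT) read afterwards.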
IDH1 R132H inh: qHTS for Inhibitors of mutant isocitrate dehydrogenase 1 (IDH1): qHTS; Potency, µM (doses to about 76.6 µM), for the others: at the highest dose activity change, negative = inhibition, usual class: inhibitors; Isocitrate dehydrogenase [NADP] cytoplasmic (Homo sapiens), O75874; IDH1-R132H enzyme, NADPH consumption, diaphorase/resazurin fluorescence; 390,000 compounds, 0.093% hits; further: potency means the concentration at half of the fitted maximal effect; on the % scale 0 is the no-effect control and ±100 the full control effect; nearly all actives have a fitted effect of over 65% in size
Target sequence (O75874 whole entry R132H, stated change not applied): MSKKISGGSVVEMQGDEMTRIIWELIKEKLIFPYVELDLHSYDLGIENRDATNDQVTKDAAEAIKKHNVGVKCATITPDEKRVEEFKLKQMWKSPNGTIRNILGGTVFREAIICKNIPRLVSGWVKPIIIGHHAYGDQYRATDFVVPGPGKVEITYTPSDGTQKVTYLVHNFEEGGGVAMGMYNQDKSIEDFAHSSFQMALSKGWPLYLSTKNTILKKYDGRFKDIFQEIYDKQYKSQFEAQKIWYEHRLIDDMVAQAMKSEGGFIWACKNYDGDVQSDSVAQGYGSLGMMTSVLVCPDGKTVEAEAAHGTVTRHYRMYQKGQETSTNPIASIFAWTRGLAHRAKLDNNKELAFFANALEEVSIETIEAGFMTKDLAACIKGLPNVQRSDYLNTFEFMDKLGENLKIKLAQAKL
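IDH1-R132H (0.5 ug/mL dispensed) in pH 7.5 Tris buffer was preincubated 30 min with compound, then given a substrate mix of 0.016 mM NADPH and 2 mM alpha-KG for 80 min at room temperature; remaining NADPH was read by diaphorase/resazurin fluorescence.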
* hit, by the source's call; u = inconclusive; x = not tested or not shown; [ ] = remark or other dose. An excerpt weighted towards active compounds, which were near 2.7% of everything screened. Unless noted, the call rests on the fitted dose curve; in most records, active means well fitted curve in the direction sought with a large enough effect; inconclusive means small, poorly fitted or top-dose-only effect, or another doubt; inactive means no such curve, though single readings can be large; an effect the other way counts as inactive or inconclusive.

SMILES	LDHA block	Nrf2 inh	ALOX12 inh	Nrf2 activator	A549 tox	IDH1 R132H inh
COc1ccc2cc3c(N)nn(C(=O)c4cccc(F)c4)c3nc2c1	-9	u	-9%	1%	4%	-10%
O=C(Nc1nc(-c2ccncc2)cs1)c1cccc(S(=O)(=O)N2CCOCC2)c1	-6	x	-10%	x	x	x
O=C(Nc1cc(F)ccc1F)N1CCOc2ccc(CN3CCc4ccccc4C3)cc2C1	x	x	176%	x	x	x
CC(=O)c1sc(NC(=O)CCS(=O)(=O)c2ccccc2)nc1C	-9	21µM*	0%	u	u	-21%
CN(Cc1nc2ccsc2c(=O)[nH]1)C(=O)COc1cccc(F)c1	22	x	5µM*	x	x	x
O=C1C(=Cc2ccco2)CCCC1=Cc1ccco1	13	3%	25µM*	3.2µM*	1%	-6%
COc1ccc(S(=O)(=O)NN(C)C)cc1N(C)S(=O)(=O)c1ccc(Cl)cc1	-4	5%	19%	-1%	-3%	1%
Cc1cc(C)c2cc(C(=O)OC(C)C(=O)N3CCC(C)CC3)[nH]c2c1 (stereo not drawn)	-16	x	-63%	x	x	x
Cc1cc(NCc2nc(-c3cccs3)no2)ccc1-n1cnnn1	9	x	-1%	x	x	x
O=C(Nc1nnc(C2CCCCC2)s1)c1ccc2ccccc2n1	-1	x	-1%	x	x	x
O=C(C1CC=CCC1)N1CCN(Cc2ccccc2)CC1 (stereo not drawn)	2	x	2%	x	x	x
COc1ccc(C(=O)NC(=S)Nc2ccc(CN3CCOCC3)cc2)cc1Cl	-9	-13%	32µM*	2%	2%	5%
COc1ccc2cc(/C=C/C(=O)N3CCN(CC(=O)N4CCCCCC4)CC3)ccc2c1	4	21µM*	x	5%	-15%	5%
COc1ccc(C2=NC(C(F)(F)F)(C(F)(F)F)N=C(N3CCOCC3)O2)cc1	u	x	91%	x	x	x
CCN1/C(=C/C=C/C=C/c2sc3ccccc3[n+]2CC)Sc2ccccc21	-8	x	x	x	x	x
COc1ccc(CCn2c(=S)[nH]c(=O)c3nccnc32)cc1OC	-13	18µM*	x	x	u	x
O=C(C1=C(O)C(=O)N(CC2CCCO2)C1c1ccccc1)c1ccco1 (stereo not drawn)	1	0%	-27%	0%	-1%	13%
CCN(CC)Cc1c(NC(=O)c2ccccc2)sc(C)c1C	-8	21%	-17%	11µM*	12%	-10%
COc1ccc(NC(=O)N[C@@H]2C=C[C@@H](c3c(C)nn(-c4ccc(C(C)C)cc4)c3C)C2)cc1	x	x	1%	x	x	x
CS(=O)(=O)Nc1ccccc1C(=O)Nc1cc(Cl)cc(Cl)c1	-4	13µM*	-39%	0%	-24%	4%
CCN(c1ccccc1)S(=O)(=O)c1ccc(NC(=O)c2nc(S(C)(=O)=O)ncc2Cl)cc1	-4	21µM*	-26%	-3%	u	0%
Cc1ccc(Cl)cc1N1CCN(Cc2nc3c(c(=O)[nH]c(=O)n3C)n2Cc2ccccc2F)CC1	-1	18µM*	11%[57.4 µM]	-4%	-7%	-10%
C/C=C/CN(Cc1ccco1)Cc1cccs1	0	x	-1%	x	x	x
C=CCn1c2ccccc2c2nnc(SCCCn3c(=O)[nH]c4ccccc43)nc21	-2	13µM*	0%	0%	-14%	-1%
Cc1ccc(SCCNC(=S)Nc2ccccc2)cc1	-5	x	u	1%	2%	5%
SMILES	LDHA block	Nrf2 inh	ALOX12 inh	Nrf2 activator	A549 tox	IDH1 R132H inh
CC1=C(C(=O)Nc2ccccc2)C(c2ccc(Cl)cc2)NC(=S)N1 (stereo not drawn)	-4	x	-15%	x	x	x
O=c1c2ccccc2nc(SCc2nc3ccccc3s2)n1Cc1ccco1	3	4.6µM*	0%	0%	19%[1.84 µM]	-2%
COc1ccc(C2/C(=C(\O)c3cccc(OC)c3)C(=O)C(=O)N2c2ccccn2)cc1 (stereo not drawn)	19	-12%	u	0%	0%	6%
C[C@@H](NC(=O)C1CC1)c1onc(-c2ccc(F)cc2)c1C(=O)O	x	x	3%[176 µM]	x	x	x
CCC(C)(C)c1ccc(OCCCC[n+]2ccccc2)c(C(C)(C)CC)c1	0	23µM*	u	-3%	u	11%
COc1ccc(Br)cc1CNC(=O)CCC(=O)N1CCSc2nc(C)cc(C)c21	-20	x	-24%	x	x	x
O=C(NCCC(=O)N1CCCC1)c1cc(=O)[nH]c2ccccc12	6	x	16%	x	x	x
N#C/C(C(=O)CCl)=C(/c1ccc(F)cc1)N1CCOCC1	1	x	22µM*	x	x	x
CNc1c(NC(=O)Nc2ccc(Cl)cc2)c(=O)oc2ccccc12	1	x	u	x	x	x
Cc1c2cnn(-c3ccccc3)c(=O)c2c(C)n1C(C)C(=O)NCc1ccccn1 (stereo not drawn)	6	x	10%	x	x	x
Fc1ccc(-c2nc3c4ccccc4ccn3c2Cc2cccc(F)c2)cc1	x	x	0%	x	x	x
CCCNC(=O)CNC(=O)c1cc2ccc(OC)cc2nc1C	0	x	u	x	x	x
O=C(CC[C@@H]1CNC(=O)[C@@H]2C[C@H](NC(=O)c3ccccc3)CN12)NCc1ccc(F)cc1	x	x	32µM*	x	x	x
CCOc1ccccc1CNC(=O)c1ccc(Cn2c(SCc3ccccc3)nc3cccnc32)cc1	-11	21µM*	-12%	6%	-16%	-18%
Cc1cc(C)n(-c2ccc(C(=O)Nc3cccc(S(=O)(=O)N(C)C)c3)cc2)n1	-3	18µM*	-1%	-1%	-15%	1%
CC(=O)c1cc2c(ccc3ccccc32)o1	32	x	32µM*	x	x	x
COc1ccnc(-c2nnc3ccc(N4CCc5ccccc5CC4)nn23)c1	x	x	50µM*	x	x	x
CCc1c(O)nc(SC2CC(=O)N(c3ccccc3)C2=O)[nH]c1=O (stereo not drawn)	-6	-4%	10µM*	0%	-3%	0%
Cc1ccc(CCN2CCCCC23Cc2ccccc2CN(C(=O)CCC(=O)O)C3)cc1 (stereo not drawn)	x	x	32µM*	x	x	x
CCC1C(=O)NCCN1Cc1cn(-c2cccc(F)c2)nc1-c1ccc(C)o1 (stereo not drawn)	x	x	-9%	x	x	x
